Hits are enriched below; roughly 1.4% of the tested compounds scored in any of these assays.
TrxR1 substrate = is turned over as a substrate by rat TrxR1. O89049. purified TrxR1 substrate turnover, NADPH consumption readout. Potency, µM (top dose mostly 114 µM), inactives show at the top dose activity change, negative = substrate turnover. hit rate 0.01% among 390,000. AID 588456; note: potency is the fitted concentration of half-maximal effect; % is set by controls: 0 for no effect and ±100 for the full control effect; nearly all actives have a fitted effect of over 50% in size
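Rat TrxR1, dispensed at 90 nM, was prereduced with 400 uM NADPH (final) for 5 min at ~22 deg C, then incubated with compound 15 min before 400 uM selenite. A first-read NADPH fluorescence drop versus no-compound background flagged substrates.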
GLS inhibitor = inhibitors of human glutaminase (GLS) | GLS enzymatic activity, qHTS titration | Potency, µM (doses to about 45.5 µM), without a hit: at the highest dose activity change, negative = inhibition, most hits filed as inhibitors | hit rate 0.21% among 410,000; note: potency is the fitted concentration of half-maximal effect; % is set by controls: 0 for no effect and ±100 for the full control effect
Target sequence (O94925 whole entry, looked up): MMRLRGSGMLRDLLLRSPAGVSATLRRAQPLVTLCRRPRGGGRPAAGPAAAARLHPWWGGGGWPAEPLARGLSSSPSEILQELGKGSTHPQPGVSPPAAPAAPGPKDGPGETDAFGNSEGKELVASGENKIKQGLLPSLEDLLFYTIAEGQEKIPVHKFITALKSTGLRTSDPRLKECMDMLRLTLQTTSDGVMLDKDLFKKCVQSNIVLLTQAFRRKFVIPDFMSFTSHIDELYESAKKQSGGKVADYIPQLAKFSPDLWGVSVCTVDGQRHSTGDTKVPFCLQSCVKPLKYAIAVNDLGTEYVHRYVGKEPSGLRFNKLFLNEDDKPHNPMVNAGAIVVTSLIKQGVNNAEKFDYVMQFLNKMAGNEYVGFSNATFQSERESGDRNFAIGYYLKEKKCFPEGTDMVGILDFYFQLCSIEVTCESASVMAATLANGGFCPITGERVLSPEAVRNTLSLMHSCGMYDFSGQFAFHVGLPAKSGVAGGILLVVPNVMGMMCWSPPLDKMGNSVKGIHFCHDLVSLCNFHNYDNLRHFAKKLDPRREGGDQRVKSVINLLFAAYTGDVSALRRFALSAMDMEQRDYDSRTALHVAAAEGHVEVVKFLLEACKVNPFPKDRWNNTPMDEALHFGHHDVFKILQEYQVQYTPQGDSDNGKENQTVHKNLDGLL
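hKGA in 45 mM KH2PO4 pH 8.2, 0.02% Tween-20 with pin-transferred compounds; 1 mM L-glutamine (stock) plus glutamate oxidase/HRP/Amplex Red coupling added. Fluorescence read initially and after 30 min at RT.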
PKM2 activator = PKM2 (human) enzyme activation; P14618; purified PKM2, Kinase-Glo ATP luminescence, activation; response scale: 0% is enzyme alone, no compound; Potency, µM (titrated, usually from 57.5 µM), for the others: top-dose activation, most hits filed as activators; hit rate 0.34% among 260,000; AID 1631; note: potency is the fitted concentration of half-maximal effect; % is set by controls: 0 for no effect and ±100 for the full control effect; nearly all actives have a fitted effect of over 55% in size
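hPK-M2, >95% pure; 0.1 mM ADP / 0.5 mM PEP final; imidazole pH7.2 buffer w/ 7 mM MgCl2, 50 mM KCl; 1 h RT; Kinase-Glo lum. Intermediate enzyme activity for dual inhibitor/activator qHTS.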
LDHA block = blocks human lactate dehydrogenase A | activity change, % (values are at about 110 or 230 µM) | hit rate 0.15% among 480,000 | purified LDHA, NADH/diaphorase-resazurin fluorescence; hits give low values | P00338; in the data active = activity change below about -30%; inconclusive = mostly about -25% to -30%;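 note: plate controls were DMSO wells for no effect and wells without enzyme for full effect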
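Human LDH5 at 2 nM final in Tris HCl pH 7.4 with 0.06 mM NADH and 0.2 mM pyruvate, reacted 5 minutes at room temperature. Remaining NADH coupled via diaphorase/resazurin; resorufin fluorescence read at 0 and 20 minutes, normalized to enzyme-free and DMSO wells.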
rTrxR1 inhibitor = inhibitors of rat thioredoxin reductase 1; recombinant rTrxR1, NADPH fluorescence consumption, selenite substrate; Potency, µM (doses to about 114 µM), without a hit: at the highest dose activity change, negative = inhibition, most hits filed as inhibitors; hit rate 1% among 390,000; AID 588453; note: potency is the fitted concentration of half-maximal effect; % is set by controls: 0 for no effect and ±100 for the full control effect; nearly all actives have a fitted effect of over 65% in size
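Rat TrxR1 (90 nM in the dispensed reagent) was pre-reduced with 400 uM NADPH for 5 min at room temperature, then incubated with compound for 15 min. After 400 uM selenite was added, NADPH fluorescence (Ex 340/Em 450 nm) was followed for 8 min.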
mIDH1 inhibitor = blocks human mutant IDH1 R132H enzyme | IDH1-R132H enzyme, NADPH consumption, diaphorase/resazurin fluorescence | O75874 | hit rate 0.093% among 390,000 | Potency, µM (doses to about 76.6 µM), for inactives: at the top dose activity change, negative = inhibition, actives largely listed as inhibitors; note: potency is the fitted concentration of half-maximal effect; % is set by controls: 0 for no effect and ±100 for the full control effect; nearly all actives have a fitted effect of over 65% in size
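IDH1-R132H (0.5 ug/mL dispensed) in pH 7.5 Tris buffer was preincubated 30 min with compound, then given a substrate mix of 0.016 mM NADPH and 2 mM alpha-KG for 80 min at room temperature; remaining NADPH was read by diaphorase/resazurin fluorescence.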
Resorufin autofl = counter-screen for mutant IDH1 inhibitors: fluorescence interference. Resorufin detection reagent fluorescence interference, cell-free. inhibition of signal, % at 51.2 µM. AID 623980. 750 tested, under 10 active. shares compounds with mIDH1 inhibitor;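 note: 0% = wells with normal resorufin and full inhibition = wells lacking resorufin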
WT IDH1 inh = wild-type IDH1 (human) inhibition counterscreen; shares compounds with mIDH1 inhibitor; WT IDH1 enzyme, NADPH diaphorase/resazurin fluorescence; Potency, µM (titrated, usually from 115 µM), for inactives: top-dose activity change, negative = inhibition, hits mostly inhibitors; hit rate 9% among 750; AID 623995;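 note: potency is the fitted concentration of half-maximal effect; 0% = full WT IDH1 enzyme control and full inhibition = no enzyme wells; nearly all actives have a fitted effect of over 55% in size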
IDH1 R132H conf = inhibits human mutant IDH1 enzyme in cherrypick confirmation; shares compounds with mIDH1 inhibitor; IDH1 R132H enzyme, NADPH diaphorase/resazurin fluorescence; Potency, µM (titrated, usually from 76.6 µM), for inactives: at the top dose activity change, negative = inhibition, hits mostly inhibitors; hit rate 83% among 750; AID 624002; note: potency is the fitted concentration of half-maximal effect; nearly all actives have a fitted effect of over 50% in size
GLS confirm = confirmation of human glutaminase inhibitors | shares compounds with GLS inhibitor | biochemical glutaminase enzyme inhibition assay | Potency, µM (series often up to 46.1 µM), without a hit: at the highest dose activity change, negative = inhibition, most hits filed as inhibitors | 35 tested, under 10 active | AID 624261; calls by dose curve
HRP GOx counter = coupled enzyme interference in glutaminase inhibitor counterscreen; HRP/glutamate oxidase coupled Amplex Red fluorescence counterscreen; shares compounds with GLS inhibitor; activity change, negative = inhibition, % at 46.1 µM; AID 624262; 35 tested, under 10 active
GLS HEK tox = reduces HEK-293 viability in glutaminase inhibitor counter-screen; shares compounds with GLS inhibitor; HEK-293 viability, CellTiter-Glo luminescence, 24 h; activity change, negative = cytotoxicity, % at 46.1 µM; 35 tested, under 10 active
Numbers without * were called inactive; ? = inconclusive; / = no result shown; [ ] = remark or other dose. Unless noted, calls come from the whole dose curve; as a rule, active = well fitted curve in the direction sought with a large enough effect; inconclusive = small, poorly fitted or top-dose-only effect, or another doubt; inactive = no such curve, though single readings can be large; an effect the other way counts as inactive or inconclusive.

SMILES	TrxR1 substrate	GLS inhibitor	PKM2 activator	LDHA block	rTrxR1 inhibitor	mIDH1 inhibitor	Resorufin autofl	WT IDH1 inh	IDH1 R132H conf	others
COc1ccc(-c2csc3nc(C)nc(N4CCCCC4)c23)cc1OC	-1%[57.1 µM]	-3%	1%	4	16%[57.1 µM]	?	-7	4%	32µM*
O=C(NCCc1ccc(Cl)cc1)c1cc2c(s1)-c1ccccc1OC2	118%	2%	/	-6	49%	-4%	/	/	/
Cc1ccc2c(c1)Oc1ccc(NC(=O)CCl)cc1C(=O)N2	2%	-7%	0%	-1	?	13µM*	-2	71µM*	6.3µM*
COc1ccc(NS(=O)(=O)c2ccc3c(c2)[C@H]2C=CC[C@H]2[C@@H](c2ccc(C(=O)O)cc2)N3)cc1	0%	10µM*	/	1	?	0%	/	/	/	GLS confirm=3.3µM*;HRP GOx counter=4;GLS HEK tox=2
O=Cc1cccc(OCc2ccc(Cl)c(Cl)c2)c1	/	/	/	13	/	/	/	/	/
O=c1cc(CN2CCc3ccccc32)nc2sccn12	1%[57.1 µM]	12%	3%	0	1%	32µM*	-3	?	50µM*
c1cncc(CSc2nnc3ccc(-c4ccncc4)nn23)c1	3%	-13%	20%	-1	25%	3%	/	/	/
CC(C)C(=O)NC1CCCN(C(=O)c2cc(=O)[nH]c3ccccc23)C1 (stereo not given)	/	/	/	0	/	/	/	/	/
O=C(CN1CCC(c2ccccc2)CC1)c1c[nH]c2ccccc12	/	/	/	7	/	/	/	/	/
O=C(O)/C=C/c1ccc(S(=O)(=O)Nc2ccc3[nH]c(=O)[nH]c3c2)cc1	5%	?	0%	30	17%	18%	/	/	/	GLS confirm=1%;HRP GOx counter=-18;GLS HEK tox=1
CC1=C(C(=O)N2CCCCC2)C(c2ccc(C)cc2)C2=C(CC(C)(C)CC2=O)N1 (stereo not given)	/	/	/	-4	/	/	/	/	/
N#CC(=C1C=C(Br)C(=NO)C=C1Cl)c1ccc(Cl)cc1	/	-12%	/	6	/	?	6	?	28µM*
CCOc1ccccc1N(C(=O)c1snc(C(N)=O)c1N)C(C(=O)NCc1ccccc1)c1ccc(O)cc1 (stereo not given)	41%	-1%	1%	-3	22%[57.1 µM]	?	-1	10%	13µM*
O=c1c2ccccc2nc(/C=C/c2ccccc2)n1CCc1ccccc1	-9%	-7%	4%	-3	-14%	3%	/	/	/
Cc1nc2c(c(=O)c3ccccc3n2C)c(=O)n1C1CCCCCC1	7%[57.1 µM]	-3%	-12%	-9	1%[57.1 µM]	4%	/	/	/
Cc1cc(C)cc(N(C(=O)CNC(=O)c2ccco2)C(C(=O)NC2CCCCC2)c2cccnc2)c1 (stereo not given)	7%[0.0914 µM]	3%	0%	-3	19%[57.1 µM]	?	-2	0%	?
O=C(CCCC(=O)N(c1ccc2c(c1)OCCO2)C(C(=O)NC1CCCCC1)c1ccc(Cl)cc1)Nc1ccccn1 (stereo not given)	10%	10%	0%	2	22%	?	-7	0%	13µM*
O=C(O)c1ccc(S(=O)(=O)Nc2ccc(O)c(Sc3nc4ccccc4s3)c2)cc1	1%	?	1%	1	-8%[57.1 µM]	8%	/	/	/	GLS confirm=?;HRP GOx counter=?;GLS HEK tox=2
CCc1nnc(NS(=O)(=O)c2ccc(NC(=O)Nc3ccc(OC)cc3)cc2)s1	6%[57.1 µM]	2%	2%	-7	8%[57.1 µM]	8%	/	/	/
Cc1cc(-c2csc(N3CCN(C)CC3)n2)c(C)n1NC(=O)c1nn(C)c(=O)c2ccccc12	/	/	/	1	/	/	/	/	/
COc1ccc(-c2sc(Nc3ccc(F)c(F)c3F)nc2CCC(=O)NN)cc1	-1%	-27%	3%	-2	12%	29µM*	-9	-21%	28µM*
CCCCn1c(=O)[nH]c(=O)c2c1nc(-c1ccc(-c3ccccc3Br)o1)n2CCOC	15%	19%	?	1	?	-3%	/	/	/
Cc1ccc(NC(=O)CN2CCN(Cc3ccccc3)CC2)cc1	-3%	0%	/	-3	14%	-8%	/	/	/
CC(OC(=O)c1ccc(O)cc1)C(=O)C12CC3CC(CC(C3)C1)C2 (stereo not given)	/	/	/	10	/	/	/	/	/
O=C(Nc1ccc(Cc2ccncc2)cc1)c1cccc([N+](=O)[O-])c1	0%	-7%	-4%	-3	25%	23%	/	/	/
Cc1cc(O)c(C(C)C)cc1C1(c2cc(C(C)C)c(O)cc2C)OC(=O)c2ccccc21	0%	-1%	1%	0	29%	16µM*	0	-6%	16µM*
Cc1cc(NC(=O)CCC(=O)N(c2ccccc2)C(C(=O)NC2CCCC2)c2ccccc2F)no1 (stereo not given)	6%	0%	/	-6	17%	?	-1	5%	22µM*
COc1ccccc1NS(=O)(=O)c1ccc(O)c(NC(=S)NCC2CCCO2)c1 (stereo not given)	-7%	?	0%	-8	-7%	0%	/	/	/	GLS confirm=12%;HRP GOx counter=5;GLS HEK tox=3
COc1ccc(-c2noc(CNC(=O)CCc3c(C)c4ccc(OC)cc4oc3=O)n2)cc1	/	/	/	-2	/	/	/	/	/
COc1ccc(N(C(=O)/C=C/C(=O)Nc2cc(C)on2)C(C(=O)NC2CCCC2)c2ccccc2C)cc1 (stereo not given)	-3%	-9%	1%	2	-18%	?	-11	6%	35µM*
